Results taken from PubChem BioAssay (NCI).
This is part of a sample that, as a whole, favours compounds with a hit. Of some 83,000 tested, about 20% had one in any assay.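 Treatment: one concentration, 48 hours, 96-well format. Scoring: percent growth, with anything below 10 considered active.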 Activity calls are given as the source filed them.

What was measured:
Assay in all cases: NCI-60 one-dose screen, 48 h (100 = growth as untreated, 0 = no growth, -100 = all killed)
Settings in all cases: 10 µM unless noted
DU-145 prostate = tested on: DU-145 prostate
K-562 leukemia = tested on: K-562 leukemia
MALME-3M melanoma = tested on: MALME-3M melanoma
MDA-MB-231 breast = tested on: MDA-MB-231 breast
RXF 393 renal = tested on: RXF 393 renal
SF-268 CNS = tested on: SF-268 CNS
SF-295 CNS = tested on: SF-295 CNS
SF-539 CNS = tested on: SF-539 CNS
UACC-257 melanoma = tested on: UACC-257 melanoma
M14 melanoma = tested on: M14 melanoma
HT29 colon = tested on: HT29 colon
SNB-75 CNS = tested on: SNB-75 CNS
SNB-19 CNS = tested on: SNB-19 CNS
U251 CNS = tested on: U251 CNS
PC-3 prostate = tested on: PC-3 prostate
SK-MEL-5 melanoma = tested on: SK-MEL-5 melanoma
UACC-62 melanoma = tested on: UACC-62 melanoma
LOX IMVI melanoma = tested on: LOX IMVI melanoma
SK-MEL-28 melanoma = tested on: SK-MEL-28 melanoma
HCT-15 colon = tested on: HCT-15 colon

Measured: growth

C[C@@]12CC=C3c4nc(Nc5cccc(O)c5)sc4CC[C@]3(C)[C@H]1CC[C@]1(C)C(=O)CC[C@@H]21
inactive: DU-145 prostate 12.7% | MALME-3M melanoma 35.3% | MDA-MB-231 breast 39.5% | SF-268 CNS 43.1% | UACC-257 melanoma 79.6% | M14 melanoma 54.8% | SNB-75 CNS 37.3% | SNB-19 CNS 57.9% | U251 CNS 18.8% | PC-3 prostate 28.1% | SK-MEL-5 melanoma 64.8% | UACC-62 melanoma 28.8% | SK-MEL-28 melanoma 41.2%
active: K-562 leukemia 4.81% | RXF 393 renal -6.67% | SF-295 CNS -47.7% | SF-539 CNS -41.8% | HT29 colon -29% | LOX IMVI melanoma -52.7%

COc1cc(C=Nc2cc(Cl)cc(Cl)c2)ccc1N(CCCl)CCCl
inactive: DU-145 prostate 98.2% | K-562 leukemia 84.6% | MALME-3M melanoma 74.9% | MDA-MB-231 breast 65.5% | RXF 393 renal 82% | SF-268 CNS 93% | SF-295 CNS 80.8% | SF-539 CNS 89.3% | UACC-257 melanoma 100% | M14 melanoma 92.2% | HT29 colon 81.5% | SNB-75 CNS 84.1% | SNB-19 CNS 89.8% | U251 CNS 86.9% | PC-3 prostate 63.1% | SK-MEL-5 melanoma 93.9% | UACC-62 melanoma 82.9% | LOX IMVI melanoma 78.7%

COc1ccc(/C=C\c2cc(OC)c(OC)c(OC)c2)cc1NS(=O)(=O)c1ccc(Cl)cc1
inactive: DU-145 prostate 94% | K-562 leukemia 36.8% | MALME-3M melanoma 59.5% | MDA-MB-231 breast 66% | RXF 393 renal 65.8% | SF-268 CNS 79.4% | SF-295 CNS 69.3% | SF-539 CNS 82.6% | UACC-257 melanoma 69% | M14 melanoma 62.4% | HCT-15 colon 54.2% | HT29 colon 75.7% | SNB-19 CNS 87.2% | U251 CNS 77.8% | PC-3 prostate 42.7% | SK-MEL-5 melanoma 51.6% | UACC-62 melanoma 45.1% | LOX IMVI melanoma 71.3% | SK-MEL-28 melanoma 53%

CC[S][Hg][Cl]
inactive: DU-145 prostate 103% | K-562 leukemia 75.4% | MALME-3M melanoma 118% | MDA-MB-231 breast 114% | RXF 393 renal 124% | SF-268 CNS 103% | SF-295 CNS 112% | SF-539 CNS 105% | UACC-257 melanoma 97.3% | M14 melanoma 106% | HCT-15 colon 104% | SNB-75 CNS 93.6% | SNB-19 CNS 106% | U251 CNS 99.6% | PC-3 prostate 103% | SK-MEL-5 melanoma 106% | UACC-62 melanoma 103% | LOX IMVI melanoma 88.1% | SK-MEL-28 melanoma 111%

O=C(Nc1ccncc1F)c1cn(CC2CC2)c2ccccc12
inactive: DU-145 prostate 114% | K-562 leukemia 95.7% | MALME-3M melanoma 119% | MDA-MB-231 breast 109% | RXF 393 renal 103% | SF-268 CNS 105% | SF-295 CNS 100% | SF-539 CNS 110% | UACC-257 melanoma 108% | M14 melanoma 108% | HT29 colon 102% | SNB-75 CNS 103% | SNB-19 CNS 97.2% | U251 CNS 98.4% | PC-3 prostate 97.6% | SK-MEL-5 melanoma 97.3% | UACC-62 melanoma 95.3% | LOX IMVI melanoma 97%

CCN(CC)c1ccc2c(c1)OC(N)=C(C#N)C2c1cc(OC)c2c(c1)OCO2 (stereo not given)
inactive: K-562 leukemia 17.5% | MALME-3M melanoma 61.1% | RXF 393 renal 30.9% | SF-268 CNS 21.3% | SF-295 CNS 17% | UACC-257 melanoma 77.7% | HCT-15 colon 16.1% | SNB-19 CNS 40.1% | U251 CNS 12.5% | PC-3 prostate 30.9% | UACC-62 melanoma 31.8% | LOX IMVI melanoma 23.2% | SK-MEL-28 melanoma 72.2%
active: DU-145 prostate -3.69% | MDA-MB-231 breast 4.28% | SF-539 CNS 3.37% | M14 melanoma 7.87% | HT29 colon -9.44% | SK-MEL-5 melanoma -29.6%

CCOP(=O)(Nc1ccc2c(c1)/C(=N/NC(N)=S)c1ccccc1-2)OCC
inactive: DU-145 prostate 102% | K-562 leukemia 103% | MALME-3M melanoma 139% | MDA-MB-231 breast 59.7% | RXF 393 renal 90.1% | SF-268 CNS 98% | SF-295 CNS 116% | SF-539 CNS 84.7% | UACC-257 melanoma 113% | M14 melanoma 108% | HCT-15 colon 96.5% | SNB-75 CNS 80.6% | SNB-19 CNS 94.5% | U251 CNS 94.8% | PC-3 prostate 94.4% | SK-MEL-5 melanoma 84.4% | UACC-62 melanoma 77.7% | LOX IMVI melanoma 88.9% | SK-MEL-28 melanoma 116%

Fc1cccc(NCOOC2(OOCNc3cccc(F)c3)CCCCC2)c1
inactive: DU-145 prostate 98.6% | K-562 leukemia 41.3% | MALME-3M melanoma 101% | MDA-MB-231 breast 103% | RXF 393 renal 108% | SF-268 CNS 93% | SF-295 CNS 94.3% | SF-539 CNS 91.2% | UACC-257 melanoma 88.7% | M14 melanoma 91.6% | HCT-15 colon 99.2% | HT29 colon 96% | SNB-19 CNS 96.2% | U251 CNS 102% | PC-3 prostate 88.9% | SK-MEL-5 melanoma 95.2% | UACC-62 melanoma 104% | SK-MEL-28 melanoma 109%
active: LOX IMVI melanoma -68.9%
